A short description of assay [1]: qHTS assay to identify aromatase inhibitors - cell viability counter screen (AID 743084).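 Also: cells stimulated with testosterone during compound exposure; nearly all actives have a fitted effect of over 55% in size.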 Also: potency is read from the fitted curve at half-maximal effect. The following applies: MCF-7 aro ERE viability, CellTiter-Fluor, 24 h; series mostly up to 70.3 µM. (In general: Quantitative high-throughput screening tests each substance at several concentrations.)
Assay [2] is described as follows: qHTS assay to identify small molecule antagonists of the peroxisome proliferator-activated receptor gamma (PPARg) signaling pathway - cell viability counter screen (AID 743194). Also: nearly all actives have a fitted effect of over 55% in size. Also: potency is read from the fitted curve at half-maximal effect. The settings on record: PPARg-bla HEK293H viability, CellTiter-Glo luminescence, 17 h, co-treated with 50 nM rosiglitazone; series mostly up to 62.6 µM. An outline of the steps: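 Viability was measured as CellTiter-Glo luminescence in GeneBLAzer PPARg UAS-bla HEK293H cells. These cells had been exposed 17 h at 37 C to compounds together with rosiglitazone at 50 nM final, with the beta-lactamase readout taken in the same wells.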

Assay [3] in a line: qHTS assay for small molecule agonists of the antioxidant response element (ARE) signaling pathway - cell viability counter screen (AID 743203; calls by dose curve; also: nearly all actives have a fitted effect of over 55% in size; also: potency is read from the fitted curve at half-maximal effect). The following applies: ARE-bla HepG2 viability, CellTiter-Glo luminescence, 16 h; series mostly up to 73.3 µM. An outline of the steps:
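Compounds in DMSO were pinned onto ARE-bla HepG2 cells plated 5 hrs earlier at 2,000 cells/well. Sixteen hours later at 37C/5% CO2, CellTiter-Glo was added and luminescence measured after 30 min at room temperature.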

A short description of assay [4]: qHTS assay for small molecule activators of the heat shock response signaling pathway - cell viability counter screen (AID 743209). Also: nearly all actives have a fitted effect of over 50% in size. Also: potency is read from the fitted curve at half-maximal effect. The following applies: HSE-bla HeLa viability, CellTiter-Glo luminescence, 5 h; series mostly up to 62.6 µM. An outline of the steps:
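Counter screen for cytotoxicity in HeLa HSE-bla reporter cells. Treatment was 5 h at 37 C; viability was detected by luminescent ATP assay (CellTiter-Glo) in the same wells as the beta-lactamase read.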

The nature of assay [5]: qHTS assay for small molecule activators of the heat shock response signaling pathway (AID 743210; active = well fitted activation curve with a large enough effect in the signal ratio in the repeat runs, with a control signal flat, not every such curve was filed as active; the % refers to the signal ratio;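 also: HeLa cells with beta-lactamase reporter driven by heat shock elements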). The settings on record: HeLa HSE-bla reporter, beta-lactamase ratio, 5 h; series mostly up to 62.6 µM. An outline of the steps: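 HeLa HSE-bla cells, overnight plating; cpd in DMSO 5 h, 37 C; LiveBLAzer B/G FRET substrate 2.5 h RT; fluorescence intensity read.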
A short description of assay [6]: qHTS assay to identify small molecule that activate the aryl hydrocarbon receptor (AhR) signaling pathway - cell viability counter screen (AID 743086). Also: nearly all actives have a fitted effect of over 45% in size. Also: potency is read from the fitted curve at half-maximal effect. The following applies: HepG2-AhR-luc viability, CellTiter-Fluor, 24 h; series mostly up to 70.3 µM. An outline of the steps:
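Cytotoxicity counter screen: CellTiter-Fluor signal (30 min, 37 C) in 4000 HepG2 cells/well carrying the DRE-luciferase reporter, following 24 h compound exposure at 37 C.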

Assay [7] concerns the target Peroxisome proliferator-activated receptor gamma (Homo sapiens) (UniProt P37231). Kind of assay: qHTS assay to identify small molecule agonists of the peroxisome proliferator-activated receptor gamma (PPARg) signaling pathway (AID 743094; active = well fitted activation curve with a large enough effect in the signal ratio in the repeat runs, not every such curve was filed as active; the % refers to the signal ratio; also: potency is read from the fitted curve at half-maximal effect). The settings on record: HEK293H PPARg-UAS-bla, beta-lactamase FRET ratio, 17 h; series mostly up to 57 µM. An outline of the steps:
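Following 5 h plating at 37C, PPARg-bla HEK293H cells receive compound or DMSO for 17 h; fluorescence intensity is recorded after LiveBLAzer B/G loading for 1 h at room temperature.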

Assay [8] concerns the target Aryl hydrocarbon receptor (Homo sapiens) (UniProt P35869). As to the kind of experiment: qHTS assay to identify small molecule that activate the aryl hydrocarbon receptor (AhR) signaling pathway (AID 743085). Also: nearly all actives have a fitted effect of over 15% in size. Also: potency is read from the fitted curve at half-maximal effect.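 As to activation: HG2L7.5c1 human HepG2 liver cells with stably integrated DRE-driven firefly reporter.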 The settings on record: HepG2 AhR-luc (HG2L7.5c1), luciferase, 24 h; series mostly up to 70.3 µM. An outline of the steps:
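Luminescence (ONE-Glo) from a dioxin-responsive-element luciferase reporter in HG2L7.5c1 HepG2 cells after 24 hr compound exposure at 37C; viability measured by CellTiter-Fluor fluorescence beforehand.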

A short description of assay [9]: qHTS assay for small molecule agonists of the antioxidant response element (ARE) signaling pathway (AID 743202; active = well fitted activation curve with a large enough effect in the signal ratio in the repeat runs, not every such curve was filed as active; the % refers to the signal ratio; also: potency is read from the fitted curve at half-maximal effect). The settings on record: HepG2 ARE-bla reporter, beta-lactamase FRET, 16 h; series mostly up to 73.3 µM. An outline of the steps:
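Quantitative high-throughput format in HepG2 cells bearing an integrated ARE-beta-lactamase reporter. Compound exposure lasted 16 h at 37 C, and fluorescence was read 2 h after adding LiveBLAzer B/G substrate at room temperature.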

For assay [10], the target named is Peroxisome proliferator-activated receptor gamma (Homo sapiens) (UniProt P37231). As to the kind of experiment: qHTS assay to identify small molecule antagonists of the peroxisome proliferator-activated receptor gamma (PPARg) signaling pathway (AID 743191; calls by dose curve; also: nearly all actives have a fitted effect of over 30% in size; also: potency is read from the fitted curve at half-maximal effect). The following applies: HEK293H PPARg-UAS-bla, beta-lactamase ratio, antagonist, 17 h; series mostly up to 62.6 µM. An outline of the steps:
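Beta-lactamase reporter under UAS control in HEK293H PPARg-bla cells; compound treatment 17 h at 37C. Read-out: fluorescence intensity after 1 h room-temperature incubation with LiveBLAzer B/G FRET substrate.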

Each structure is given as a SMILES string. Inconclusive results are not listed. The source made the active and inactive calls. Unless noted, calls follow the shape of the dose curve; as a rule, active = well fitted curve in the direction sought with a large enough effect in the repeat runs; inconclusive = weak or mixed curves; inactive = no such curve, though single readings can be large; an effect the other way counts as inactive or inconclusive.

Sequence of Peroxisome proliferator-activated receptor gamma (Homo sapiens) (P37231 whole entry, looked up): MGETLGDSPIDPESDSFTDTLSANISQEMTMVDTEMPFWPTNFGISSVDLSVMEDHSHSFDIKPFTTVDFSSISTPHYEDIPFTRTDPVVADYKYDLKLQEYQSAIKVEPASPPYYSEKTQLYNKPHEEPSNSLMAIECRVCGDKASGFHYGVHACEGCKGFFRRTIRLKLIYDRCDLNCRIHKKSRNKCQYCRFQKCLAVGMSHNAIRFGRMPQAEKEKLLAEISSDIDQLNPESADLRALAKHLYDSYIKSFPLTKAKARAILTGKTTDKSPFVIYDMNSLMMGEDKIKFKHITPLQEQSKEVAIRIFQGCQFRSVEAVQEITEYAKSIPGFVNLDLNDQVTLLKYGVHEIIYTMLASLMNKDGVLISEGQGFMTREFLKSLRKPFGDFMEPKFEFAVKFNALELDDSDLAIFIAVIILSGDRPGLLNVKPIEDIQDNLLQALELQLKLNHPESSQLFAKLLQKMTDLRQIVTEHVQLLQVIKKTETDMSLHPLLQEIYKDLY
Sequence of Aryl hydrocarbon receptor (Homo sapiens) (P35869 whole entry, looked up): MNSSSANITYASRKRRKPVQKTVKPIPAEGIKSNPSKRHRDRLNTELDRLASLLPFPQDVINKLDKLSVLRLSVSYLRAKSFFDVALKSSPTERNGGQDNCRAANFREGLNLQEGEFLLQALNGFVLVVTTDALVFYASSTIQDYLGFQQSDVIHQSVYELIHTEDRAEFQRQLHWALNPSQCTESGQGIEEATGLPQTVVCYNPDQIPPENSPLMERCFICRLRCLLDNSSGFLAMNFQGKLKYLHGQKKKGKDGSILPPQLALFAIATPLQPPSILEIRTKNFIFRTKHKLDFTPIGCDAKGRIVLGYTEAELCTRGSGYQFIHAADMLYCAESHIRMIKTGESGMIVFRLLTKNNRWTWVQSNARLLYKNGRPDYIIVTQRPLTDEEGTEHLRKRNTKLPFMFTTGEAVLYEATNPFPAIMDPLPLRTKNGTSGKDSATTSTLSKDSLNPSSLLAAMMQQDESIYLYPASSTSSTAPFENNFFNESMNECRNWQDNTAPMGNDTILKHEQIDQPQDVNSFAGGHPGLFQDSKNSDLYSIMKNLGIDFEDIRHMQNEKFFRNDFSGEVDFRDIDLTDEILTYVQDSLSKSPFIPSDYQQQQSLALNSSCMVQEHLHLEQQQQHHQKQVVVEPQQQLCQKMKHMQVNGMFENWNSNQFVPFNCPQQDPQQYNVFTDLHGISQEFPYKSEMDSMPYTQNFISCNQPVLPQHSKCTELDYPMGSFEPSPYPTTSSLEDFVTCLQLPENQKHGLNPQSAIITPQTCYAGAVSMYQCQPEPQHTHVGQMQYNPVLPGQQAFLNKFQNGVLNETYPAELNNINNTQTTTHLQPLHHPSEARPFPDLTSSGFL

Turning to `Nc1cc(Cl)c([N+](=O)[O-])cc1O`, in assay [1], the Potency was 30.4 µM (active). Further, the Potency entry in [2], in assay [3], in [4] and in assay [5] was “inactive” throughout.

On to `C=CC(=C)CCC=C(C)C`, for which the Potency entry in assay [1], in [6], in assay [7], in assay [2], in assay [3] and in [4] was “inactive” throughout.

Regarding `O=C1c2c(O)ccc(O)c2C(=O)c2c(NCCNCCO)ccc(NCCNCCO)c21`, the Potency result in assay [8] is “inactive”.

For `CN1[C@@H]2CC[C@H]1CC(OC(=O)C(CO)c1ccccc1)C2` (stereo not given in full), the Potency entry in assay [1], in [6], in [2] and in [4] was “inactive” in each case.

Take `C=C1C(C)(C)[C@@]2(Cl)C(Cl)[C@]1(Cl)C(Cl)(Cl)C2(Cl)Cl` (stereo not given in full): the Potency result in assay [8], in [6] and in assay [7] was “inactive” throughout. Also, the Potency in assay [9] was 7.56 µM (active).

Turning to `CN1[C@@H]2CC[C@@H]1CC(OC(=O)C(CO)c1ccccc1)C2` (stereo not given in full), the Potency result in assay [1], in assay [6] and in assay [4] was “inactive” throughout.

Turning to `NCCCC(O)(P(=O)(O)O)P(=O)(O)O`, the Potency result in assay [1], in assay [6], in [2], in assay [9] and in assay [4] was “inactive” throughout.

For `C[C@@]12C(=O)OC(=O)[C@]1(C)C1CCC2O1`, the results for the Potency in [1], in [6] and in assay [3] were 3.59 µM (active), 0.569 µM (active) and 4.22 µM (active), respectively. For the same molecule, the Potency result in assay [2], in assay [4] and in assay [5] was “inactive” each time.

On to `Cc1ccc(N)cc1O`, for which the Potency in assay [8] was 15.7 µM (active); in assay [6] it was 61.1 µM (active); in [10], 49 µM (active). Besides, the Potency entry in assay [2], in assay [3] and in [5] was “inactive” in each case.

Take `CCNc1nc(NC(C)CC)nc(OC)n1` (stereo not given): the Potency entry in assay [1], in assay [6], in assay [7], in assay [10], in assay [2] and in assay [3] was “inactive” throughout.

Turning to `CC(C)c1ccc(O)c(C(C)C)c1`, the Potency entry in assay [8], in assay [6], in assay [7], in assay [2] and in assay [4] was “inactive” throughout.

As to `Clc1ccc(C(Cn2ccnc2)OCc2c(Cl)cccc2Cl)c(Cl)c1` (stereo not given), the Potency result in assay [1], in [6] and in [7] was “inactive” in each case.

Regarding `c1cc(OCC2CO2)cc(OCC2CO2)c1` (stereo not given), the results for the Potency in assay [1] and in assay [9] were 48.2 µM (active) and 30.4 µM (active), respectively. Further, the Potency entry in [2], in assay [3] and in [4] was “inactive” throughout.

For `C/C=C/C(=O)Oc1c(CCCCCC(C)C)cc([N+](=O)[O-])cc1[N+](=O)[O-]`, the Potency is 21.7 µM (active) in assay [1], 8.63 µM (active) in assay [3] and 24.5 µM (active) in assay [4].

In the case of `CCCCCCOc1cc(C)c(O)c(C)c1C`, the Potency in assay [1] is 49.2 µM (active). Moreover, the Potency entry in assay [6], in [7] and in [2] was “inactive” each time.

For `N#CSCSc1nc2ccccc2s1`, the Potency in [1] was 27.3 µM (active); in [2], 7.76 µM (active); in assay [3], 30.6 µM (active). Moreover, in assay [6], the Potency entry is “inactive”.

As to `CCc1ccc(O)c(C(C)(C)C)c1`, the Potency entry in assay [8], in assay [6], in assay [7] and in assay [4] was “inactive” each time.

Consider `CC(C)OC(=O)c1cc(C(=O)OC(C)C)cc([N+](=O)[O-])c1`, for which the Potency entry in assay [1], in assay [6], in assay [3] and in assay [4] was “inactive” throughout.

Take `CC(C)(c1cc(Br)c(OCCO)c(Br)c1)c1cc(Br)c(OCCO)c(Br)c1`: the Potency entry in assay [1], in assay [6] and in assay [7] was “inactive” throughout. In addition, the Potency in assay [2] is 17 µM (active); in [3], 18.9 µM (active); in assay [4], 17 µM (active).

With `CNC(=S)NN`, the Potency entry in assay [8], in assay [7] and in [10] was “inactive” throughout. Also, the Potency is 19.3 µM (active) in assay [6] and 24.5 µM (active) in [4].

Consider `Cc1c(-c2ccc(O)cc2)n(Cc2ccc(OCCN3CCCCCC3)cc2)c2ccc(O)cc12`, for which the Potency result in assay [1] and in assay [4] was “inactive” throughout.

As to `C=CC(C)(CCC=C(C)C)OC(=O)/C=C/c1ccccc1` (stereo not given), the Potency result in assay [8], in assay [6], in assay [7], in assay [2] and in assay [3] was “inactive” throughout.

With `CCOC(=O)C1=C(C)NC(C)=C(C(=O)OCC)C1c1ccccc1/C=C/C(=O)OC(C)(C)C`, the Potency entry in assay [1], in assay [6] and in [2] was “inactive” each time. Moreover, in [7], the Potency is 9.52 µM (active).

As for `Cc1c(C)n(Cc2ccccc2)c2ccc(C(=O)OCCN(C)C)cc12`, the Potency result in assay [1], in assay [7], in [2], in [3] and in [4] was “inactive” throughout.

Regarding `CCN(CC)CCOC(=O)C1(C2CCCCC2)CCCCC1`, the Potency result in [8], in assay [6], in assay [7], in assay [10], in assay [2] and in [9] was “inactive” throughout. Besides, the Potency result in [3], in [4] and in assay [5] was “inactive” in each case.

For `COc1ccccc1OCCNCC(O)COc1cccc2[nH]c3ccccc3c12` (stereo not given), the Potency in assay [8] is 21.1 µM (active). Besides, the Potency result in assay [6], in [7], in [4] and in [5] was “inactive” throughout.

For `CCCN(CCc1cccs1)[C@H]1CCc2c(O)cccc2C1`, the Potency entry in assay [1], in [6], in assay [7], in assay [2], in assay [9] and in assay [3] was “inactive” each time. Moreover, the Potency result in assay [4] and in assay [5] was “inactive” throughout.

For the molecule `C1CC(COCC2CO2)CCC1COCC1CO1` (stereo not given), the Potency entry in [8], in assay [6], in assay [7], in [10], in assay [2] and in [3] was “inactive” each time. In addition, the Potency result in assay [5] is “inactive”. For the same molecule, the Potency in assay [9] is 54.5 µM (active).
